TRHR PAM – allosteric enhancers of human TRH receptor. hit rate 0.66% among 360,000. enhancement, % at 2 µM. P34981. TRHR cells, fluo-8 calcium fluorescence, EC20 TRH enhancement. AID 493056; in the data active = enhancement above about 30%
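TRHR-expressing cells loaded with fluo-8 calcium dye were read kinetically (ex 480/em 530) during compound addition, then stimulated with an EC20 of TRH (10 nM final). Enhancement of the Gq-mediated intracellular calcium response was scored.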
D1 antag – blocks dopamine activation of the human D1 receptor; P21728; AID 504652; activity change, negative = inhibition, % at 10 µM; HEK293 TREx D1 cells, calcium flux, dopamine EC80; hits give low values; hit rate 3.2% among 360,000; in the data active = activity change below about -30%
Target sequence (P21728 whole entry, looked up): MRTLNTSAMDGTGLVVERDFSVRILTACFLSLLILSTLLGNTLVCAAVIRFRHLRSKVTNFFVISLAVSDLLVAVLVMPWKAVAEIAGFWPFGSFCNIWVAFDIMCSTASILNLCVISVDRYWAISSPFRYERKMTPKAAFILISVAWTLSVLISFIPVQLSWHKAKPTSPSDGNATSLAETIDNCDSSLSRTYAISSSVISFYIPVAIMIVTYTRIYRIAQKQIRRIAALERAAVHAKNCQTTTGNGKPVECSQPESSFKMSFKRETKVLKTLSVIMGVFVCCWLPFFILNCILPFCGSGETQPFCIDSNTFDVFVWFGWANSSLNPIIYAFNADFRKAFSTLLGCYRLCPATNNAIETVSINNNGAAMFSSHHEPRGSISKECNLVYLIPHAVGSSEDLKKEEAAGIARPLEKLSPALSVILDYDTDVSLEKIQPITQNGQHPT
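Compound effects on dopamine-evoked calcium signalling were measured in tetracycline-induced HEK293 Trex D1 cells. Dopamine at EC80 followed a 180 s compound pre-read, and fluorescence was tracked kinetically for 180 s more.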
D1 agonist – human D1 receptor agonism; P21728; hit rate 1% among 360,000; activation, % at 2 µM; HEK293 T-REx D1 cells, calcium flux, agonist mode
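Agonism was scored from calcium flux recorded over 180 s (1 read/s) after pintool compound addition, following a 10-cycle baseline. Cells were inducible force-coupled HEK293 TREx D1, plated overnight at 30 C and loaded with no-wash calcium dye.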
D1 PAM – human D1 dopamine receptor positive modulation | hit rate 0.036% among 360,000 | AID 504651 | potentiation, % at 10 µM | HEK293 TREx D1 cells, calcium flux, dopamine EC20 potentiation; in the data active = potentiation above about 30%
TRHR ag – TRH receptor (human) agonism | P34981 | TRHR cells, calcium flux fluo-8, FDSS agonist mode | activation, % at 2 µM | hit rate 0.18% among 360,000 | AID 493084
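TRHR-expressing cells, plated overnight in medium with 10% serum, were loaded with fluo-8 calcium dye at room temperature. After a 10 s baseline, library compound was pin-added and calcium release was recorded kinetically (ex 480/em 530) as agonist response.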
Each line names hits and unclear results; the compound was inactive in the other large screens. Compounds with a hit are over-represented: about 4.7% of the library has one in this group of screens. Rule as the data show it, unless noted: active = activation above about 30%; inactive = the rest.

O=C(COC(=O)c1ccc(Br)cc1)Nc1cccnc1Cl	none
COc1cccc(-c2csc(N3CCN(C(=S)Nc4ccccc4Cl)CC3)n2)c1	none
Cc1ccc(C(=O)O/N=C/c2ccc3c(c2)OCO3)cc1	D1 antag -67
CCCSC1=C(C#N)C(c2ccc(O)c(OC)c2)CC(=O)N1 (stereo not drawn)	D1 antag -53 (no result: D1 PAM)
Cc1ccc(/C=N/NC(=O)C(=O)N/N=C/c2ccc(C)o2)o1	D1 antag -31
COc1ccc(C(=O)c2sc(Nc3ccccc3)nc2N)cc1	none
CC(=O)[C@@]1(O)CC[C@H]2[C@@H]3C[C@H](C)C4=CC(=O)C=C[C@]4(C)[C@@]3(F)[C@@H](O)C[C@@]21C	D1 antag -59
COC(=O)CSC1=C(C#N)C(c2cccc(F)c2)CC(=O)N1 (stereo not drawn)	none
O=C(CCCCCl)Nc1c2c(nc3ccccc13)CCC2	none
Cc1ccc(CN2CC(C(=O)NCCC3=CCCCC3)CC2=O)cc1 (stereo not drawn)	none (no result: D1 PAM)
COc1ccc(-n2ccnc(NCCc3ccc(S(N)(=O)=O)cc3)c2=O)cc1	none
CCN(c1ccccc1)S(=O)(=O)c1ccc(C(=O)N(CCCN(C)C)c2nc3c(C)cccc3s2)cc1	none
Cc1cc2c(s1)c1cnn(Cc3cccc(Cl)c3F)c(=O)c1n2C	none
CCCCC1OC2(C)OC(=N)C1(C#N)C(C#N)(C#N)C2c1ccccc1 (stereo not drawn)	none
Cc1ccccc1-c1cc2nc(C)c(C)c(=O)n2[nH]1	D1 antag -32.6
CC(=O)c1cccc(NC(=S)NC(=O)c2ccc(C)cc2Cl)c1	none
Cc1ccc(Cl)cc1-n1ncc2c(NCc3ccc(F)cc3)ncnc21	D1 antag -61, D1 agonist 77
Cc1ccc(Nc2nc(-c3ccccc3)nc3ccccc23)cc1	D1 antag -30
Cc1ccc(C(=O)NC(=S)Nc2ccc(CN3CCCCC3)cc2)c(C)c1	D1 antag -42
COc1ccc(NC(=O)c2oc3ccccc3c2NC(=O)COc2ccc(F)cc2)c(OC)c1	TRHR PAM 39
O=C(NCC(c1cccs1)S(=O)(=O)c1cccs1)c1ccc(C(F)(F)F)cc1 (stereo not drawn)	none (no result: D1 antag)
CCOc1ccc(OCC)c(NS(=O)(=O)c2ccc3c(c2)CCCN3C(C)=O)c1	none
COc1ccc(-c2nc3ccccc3o2)cc1NC(=O)c1ccc(N2CCC(C)CC2)c([N+](=O)[O-])c1	none
CCOC(=O)Cn1c(=O)oc2cc(S(=O)(=O)N3CCN(c4ccc(C(C)=O)cc4)CC3)ccc21	D1 antag -42.7
Cc1cc(C)nc(CCNC(=O)c2cc(COc3ccc(F)cc3F)on2)n1	D1 antag -34.4
CCOc1ccc(OCCNC(=O)C(NC(=O)c2c(F)cccc2F)C(C)C)cc1 (stereo not drawn)	none
O=S(=O)(c1cccc(F)c1)N1CCN(Cc2cc3c(cc2Br)OCCO3)CC1	none
COc1ccc2[nH]c(=O)c(CN(C(=O)c3cccnc3)c3ccccc3)cc2c1	D1 PAM 36
Cc1ccc(S(=O)(=O)c2c(Nc3cc(C)ccc3C)sc(C(=O)c3ccc4c(c3)OCO4)c2N)cc1	D1 agonist 84
O=C(Cn1c(=O)oc2ccccc21)NCc1ccccc1Cl	none
Clc1ccc(-c2noc3ncnc(NCCc4ccccc4)c23)cc1	none
CCN(CC)C(=O)CSc1nnc(-c2cccs2)n1Cc1ccco1	D1 antag -31.8
CCc1ccccc1NC(=O)c1cccc(NC(=O)/C=C/c2ccco2)c1	D1 antag -36
O=C1CSC(=S)N1c1cccc(Br)c1	D1 antag -83
Cc1ccc(C2CCN(C(=O)Nc3ccccc3)C2)cc1 (stereo not drawn)	none
CCN(CC)c1ccc2cc(-c3nc(-c4ccc(OC)cc4)cs3)c(=O)oc2c1	D1 antag -58, D1 agonist 419, TRHR ag 174
CCOC(=O)c1cc(-c2ccc(C)cc2)n(CC(=O)Nc2ccccc2F)c1C	none
COc1cccc(CNC(=O)CCNS(=O)(=O)c2cccc3nonc23)c1	none
Cc1cccc(NC(=O)CN2C(=O)N/C(=C/c3ccc(C)s3)C2=O)c1	D1 agonist 52.7
Cc1ccc(Nc2nc(Cl)nc(NC(C)(C)C)n2)cc1	D1 antag -37
Cc1cc(Nc2cc(Cl)cc(Cl)c2)nc(N)n1	none
COc1ccc(OC)c(S(=O)(=O)N2CCN(S(=O)(=O)c3ccc4c(c3)OCCO4)CC2)c1	none
CCOCCc1nn2c(=O)cc(COC(=O)c3ccccc3NC(=O)C3CCCCC3)nc2s1	none
CNC(=O)C1CCC(Cn2c(=O)c3sccc3n(CC(=O)NCc3ccccc3)c2=O)CC1 (stereo not drawn)	none
CCOc1ccc(-c2cnc(NCc3ccc(OC)cc3OC)n2C)cc1	none
COC(=O)Cc1ccc(NC(=O)c2ccc3c(c2)C(=O)N(CC2CCCO2)C3=O)cc1 (stereo not drawn)	none
Cc1noc(C)c1COc1ccc(C(=O)O)cc1	TRHR PAM 32
CC(C)CCNC(=O)C(=O)NCCC1=CCCCC1	D1 antag -47
Cc1ccc(C2=Nc3ccccc3N(CC(=O)Nc3ccccc3C)C(=O)C2)cc1C	none
CCc1nn(CC(=O)NCCN2CCN(C)CC2)c(=O)c2cc3occc3n12	none
Cc1ccc(CNc2nc(-c3ccco3)nn2C(=O)c2ccccc2[N+](=O)[O-])cc1	TRHR PAM 37, D1 antag -62
CCN(CCNS(=O)(=O)c1ccc2c(c1)oc(=O)n2C)c1ccccc1	D1 antag -31
CCOc1cc2[nH]c(=O)n(CCCCC(=O)N3CCN(c4ccc(OC)cc4)CC3)c(=O)c2cc1OCC	none
COC(=O)NC(=S)Nc1ccc(Oc2ccc(Cl)cc2)c(Cl)c1	D1 antag -35
COc1ccc(-c2cn3nc(SCC(=O)Nc4ccc(C)c(Cl)c4)ccc3n2)cc1	none
CCN(CC)S(=O)(=O)c1cc(C(=O)N(C)CC(=O)Nc2ccc(Cl)cc2)ccc1Cl	D1 antag -33.5
CCOC(=O)c1c(NS(=O)(=O)c2cccc(OC)c2)sc2c1CCC2	D1 agonist 64
O=C1c2ccc(Oc3ccc([N+](=O)[O-])cc3)cc2C(=O)N1CCCO	D1 antag -37
COc1ccccc1CNC(=O)c1ccc2c(c1)N(Cc1cc(C)ccc1C)C(=O)c1ccccc1S2	D1 antag -37.7
O=[N+]([O-])c1cccc(S(=O)(=O)c2ccc(NCCO)c([N+](=O)[O-])c2)c1	D1 antag -44
O=C(c1ccc2c(c1)OCO2)N1CCC(Cc2ccccc2)CC1	D1 antag -40
CCOCCCNC(=S)N1CCN(c2nc(-c3ccc(F)cc3)cs2)CC1	D1 antag -31
CCOC(=O)c1ccccc1-n1c(C)cc(C2N=C(N)Nc3nc4ccccc4n32)c1C (stereo not drawn)	D1 antag -36
COc1ccc(C(=O)NC(=S)Nc2ccc(CN3CCCCC3)cc2)cc1Cl	none
OCCCCNCc1ccc(OCc2ccc(Cl)cc2)cc1	D1 antag -51
O=C(CSC1=NC(=O)C(c2ccccc2)C(=O)N1)Nc1cccc(Cl)c1 (stereo not drawn)	D1 antag -33
O=C1c2cccc3c(O)ccc(c23)C(=O)N1c1ccc(Cl)cc1	D1 agonist 470.1
COC(=O)c1cc(-c2ccccc2)n[nH]1	none
CC(C)(C)c1cccc(Cn2nnc3ccccc32)c1O	D1 antag -42.9

High-throughput results: PubChem BioAssay, National Center for Advancing Translational Sciences (NCATS)
